Here are results for 39 compounds from PubChem BioAssay (NCATS).

Several values for one entry are separate records, joined by “and”; a condition that tells them apart may be missing. Equal values may be shown once. Results filed as inconclusive are left out. More than one record can exist for a structure, and the calls need not agree. Activity calls are given as the source filed them. Calls follow the shape of the dose curve; as a rule, active = well fitted cell-killing curve with a large enough effect in the repeat runs; inconclusive = weak or mixed curves; inactive = flat fitted curve, though single readings scatter.
% is scaled to controls: 0 for no effect and ±100 for the full control effect; potency is read from the fitted curve at half-maximal effect.

A short description of this assay: qHTS assay for small molecule agonists of the antioxidant response element (ARE) signaling pathway measured by Nrf2-dependant transcriptional activity - cell viability counter screen (AID 720653). The settings on record: ARE-bla HepG2 viability, CellTiter-Glo ATP luminescence, 16 h; max response: hits give low values. The source says: National Center for Advancing Translational Sciences [NCATS] NIH Chemical Genomics Center [NCGC] U.S. Environmental Protection Agency [EPA] National Institutes of Environmental Health Sciences [NIEHS] National Toxicology Program [NTP] Assay Overview: Oxidative stress has been implicated in the pathogenesis of a variety of diseases ranging from cancer to neurodegeneration. The antioxidant response element (ARE) signaling pathway plays an important role in the amelioration of oxidative stress. The CellSensor ARE-bla HepG2 cell line (Invitrogen) can be used for analyzing the Nrf2/antioxidant response signaling pathway. Nrf2 (NF-E2-related factor 2) and Nrf1 are transcription factors that bind to AREs and activate these genes. The CellSensor ARE-bla HepG2 cell line contains a beta-lactamase reporter gene under control of the Antioxidant Response Element (ARE) stably integrated into HepG2 cells. The activation of the report gene under culture conditions can be detected by fluorescence intensity. The cytotoxicity of the compounds against the ARE-bla HepG2 cell line was quantified by measuring the intracellular ATP content.
Assay Protocol Summary: ARE-bla HepG2 cells were dispensed at 2,000 cells/5 ul/well in 1536-well black wall/clear bottom plates using a Multidrop Combi (ThermoFisher Scientific, Waltham, MA) dispenser. After the assay plates were incubated at 37C/5% CO2 for 5 hrs, 23 nL of compounds dissolved in DMSO, positive controls or DMSO only was transferred to the assay plate by a pintool work station (Kalypsys, San Diego, CA). The plates were incubated at 37C/5% CO2 for 16 hrs. After 1 uL of LiveBLAzer B/G FRET substrate was added using a Flying Reagent Dispenser (FRD) (Aurora Discovery, San Diego, CA), the assay plates were incubated at room temperature for 2 hrs. The fluorescence intensity was measured by an Envision (PerkinElmer, Shelton, CT) plate reader. Cell viability using CellTiter Glo viability assay (Promega, Madison, WI) was also measured by adding 4 ul/well of CellTiter-Glo reagent into the same assay plate using a FRD. After 30 min incubation at room temperature, the luminescence intensity in the plates was measured using a ViewLux (PerkinElmer) plate reader.
On to `ClC1C(Cl)C(Cl)C(Cl)C(Cl)C1Cl` (stereo not given), for which the max response was -5.28% (inactive) [middle of 4 runs].
For the compound `O=C(NCNC(=O)NC1C(=O)NC(=O)N1CO)NC1C(=O)NC(=O)N1CO` (stereo not given), the max response was 1.81% (inactive).
As to `[Cl-].[Cl-].[Hg+2]`, the max response was -13.5% (inactive).
For `COCC(C)N(C(=O)CCl)c1c(C)csc1C` (stereo not given), the max response was -1.95% (inactive).
`C[C@]12CCC(=O)C[C@@H]1CC[C@@H]1[C@@H]2CC[C@]2(C)[C@@H](O)CC[C@@H]12`: the max response is -16.7% (inactive) and -5.79% (inactive).
Same read-out and setting: under `ClC(Cl)(Cl)Cl` stands 14.9% (inactive) and -6.99% (inactive).
In the case of `S=C=S`, the max response is -6.45% (inactive).
Still for that read-out and setting: the result for `O=[N+]([O-])C(Br)(CO)CO` reads -12.6% (inactive).
Still for that read-out and setting: under `NNC(N)=O` stands 4.7% (inactive).
Consider `C#CCN1CC(=O)N(COC(=O)C2C(C=C(C)C)C2(C)C)C1=O` (stereo not given), for which the max response was 2.56% (inactive).
Same read-out and setting: under `CC(C)(C)c1cc(O)ccc1O` stands 21.5% (inactive) and -0.658% (inactive) and -3.53% (inactive); under `CCCSP(=O)(OCC)SCCC`, -15.9% (inactive).
For `O=C1C2CC=CCC2C(=O)N1SC(Cl)(Cl)Cl` (stereo not given), the max response is -23.3% (inactive) and the Potency was 28.2 µM (active).
For the compound `CCOP(=O)(OCC)O/C(=C/Cl)c1ccc(Cl)cc1Cl`, the max response was -18.8% (inactive) and -8.15% (inactive).
The same measure, in the same setting: the result for `[O]=[Cr](=[O])([OH])[O][Cr](=[O])(=[O])[OH]` reads -23.9% (inactive).
Same read-out and setting: the result for `O=C(O)c1cc[c]([Hg][Cl])cc1` reads 8.27% (inactive); that for `CC(C)Nc1ccc(Nc2ccccc2)cc1`, -21.1% (inactive); that for `O=[N+]([O-])c1ccc(F)c([N+](=O)[O-])c1`, -6.71% (inactive).
In the case of `O=C1CCO1`, the max response was 5.4% (inactive).
For the compound `O=c1[nH]c(=O)n(Cl)c(=O)n1Cl`, the max response was -11% (inactive).
Take `CC[C@H](C)[C@H]1O[C@]2(C=C[C@@H]1C)C[C@@H]1C[C@@H](C/C=C(\C)[C@@H](O[C@H]3C[C@H](OC)[C@@H](O[C@H]4C[C@H](OC)[C@@H](O)[C@H](C)O4)[C@H](C)O3)[C@@H](C)/C=C/C=C3\CO[C@@H]4[C@H](O)C(C)=C[C@@H](C(=O)O1)[C@]34O)O2`: the Potency is 39.8 µM (active).
Regarding `CC(C)CCON=O`, the max response was 1.97% (inactive).
Consider `COC1=CC(=O)O[C@@H](/C=C/c2ccccc2)C1`, for which the max response was 4.02% (inactive).
As for `Oc1cc(Cl)c(Cl)cc1Cl`, the max response is 4.14% (inactive) and 5.09% (inactive).
Still for that read-out and setting: the result for `N#CN` reads -18.5% (inactive).
On the same count and under the same terms, under `C=CCN=C=S` stands 9.92% (inactive).
Regarding `O=C(O)C(Cl)(Cl)Cl`, the max response was -1.81% (inactive) and -2.86% (inactive).
The same measure, in the same setting: the result for `O=CC=O` reads 0.354% (inactive).
On the same count and under the same terms, the result for `O=[N+]([O-])c1ccccc1` reads -3.95% (inactive) and -3.49% (inactive).
`O=Cc1ccco1`: the max response was -4.31% (inactive).
Consider `CCCCCCCCOC(=O)c1ccccc1C(=O)OCCCCCCCC`, for which the max response is -5.46% (inactive) and -4.31% (inactive).
Same read-out and setting: under `ClCC1CO1` (stereo not given) stands -2.98% (inactive).
Turning to `O=C1C[C@@H]2OCC=C3CN4CC[C@]56c7ccccc7N1[C@H]5[C@H]2[C@H]3C[C@H]46`, the max response is -11.2% (inactive).
As to `C[CH2][Hg][S]c1ccccc1C(=O)O`, the Potency was 44.7 µM (active).
Turning to `CCOC(=O)c1ccccc1C(=O)OCC`, the max response was 8.89% (inactive) and -10.7% (inactive) and -8.42% (inactive).
Consider `C[C@H]1CCC[C@H](O)CCCCCc2cc(O)cc(O)c2C(=O)O1`, for which the max response is -13.4% (inactive).
Turning to `COc1ccc2c(c1OC)C(=O)OC2C1c2cc3c(cc2CCN1C)OCO3` (stereo not given), the max response was -15.1% (inactive).
As to `[O]=[Cd]`, the max response was -0.962% (inactive).
On to `CCCCCl`, for which the max response is -3.38% (inactive).
